Most compounds without a hit are left out; they make up all but 6.8% or so of the library.
MCF10A rereplic: A quantitative high throughput screen for small molecules that induce DNA re-replication in MCF 10a normal breast cells | hit rate 2.9% among 350,000 | MCF 10A DNA re-replication, Hoechst nuclear intensity, 48 h | Potency, µM (doses to about 46.1 µM), for inactives: at the top dose activity, positive = re-replication, actives largely listed as activators; further: % of control where 0% means no effect; nearly all actives have a fitted effect of over 50% in size
KB-3-1 cytotox: qHTS assay for MDR1-selective chemotherapeutics: Primary screen using the parental adenocarcinoma cell KB-3-1 | KB-3-1 viability, CellTiter-Glo ATP luminescence, 72 h | Potency, µM (doses to about 46.1 µM), usual class: cytotoxic | AID 1347075, 2019 | hit rate 1.4% among 400,000; further: on the % scale 0 is the no-effect control and ±100 the full control effect; nearly all actives have a fitted effect of over 60% in size
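KB-3-1 parental drug-naive adenocarcinoma cells in DMEM/10% FBS, incubated 72 h at 37 C with pin-transferred compounds across a concentration series. Viability by CellTiter-Glo luminescence; concentration-response curves fitted after normalization.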
PTAP TSG101 blk: qHTS Assay for Iinhibitors of HIV-1 Budding by Blocking the Interaction of PTAP/TSG101. Tumor susceptibility gene 101 protein (Homo sapiens), Q99816. Fluorescence polarization, FITC-PTAP peptide / Tsg101 binding. Potency, µM (doses to about 115 µM), for inactives: top-dose activity change, negative = inhibition, hits mostly inhibitors. 340,000 tested, under 10 active; active means well fitted inhibition curve with a large enough effect in the main read-out, with a control signal flat, not every such curve was filed as active; inconclusive means small, poorly fitted or top-dose-only effect, or effect the other way, or a change in a side signal; inactive means no such curve, though single readings can be large or run the other way; further: % of control where 0% means no effect
Target sequence (Q99816 whole entry, looked up): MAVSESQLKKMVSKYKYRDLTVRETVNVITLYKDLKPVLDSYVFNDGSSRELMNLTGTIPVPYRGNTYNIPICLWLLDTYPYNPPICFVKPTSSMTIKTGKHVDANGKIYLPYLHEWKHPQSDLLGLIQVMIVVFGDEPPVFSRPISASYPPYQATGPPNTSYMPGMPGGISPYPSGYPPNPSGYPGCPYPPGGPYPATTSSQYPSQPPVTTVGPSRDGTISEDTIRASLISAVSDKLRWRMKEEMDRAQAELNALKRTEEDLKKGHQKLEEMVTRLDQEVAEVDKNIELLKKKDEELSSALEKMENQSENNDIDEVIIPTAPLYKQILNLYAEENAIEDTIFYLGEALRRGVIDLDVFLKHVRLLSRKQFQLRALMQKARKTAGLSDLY
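Tsg101 binding domain (10 uM final) was mixed with compound and a FITC-labeled PTAP peptide (50 nM final) in HEPES pH 7.5 buffer with NaCl, Tween 20, EDTA and TCEP; fluorescence polarization was read after 20 min at r.t.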
SW480 rerep: A quantitative high throughput screen for small molecules that induce DNA re-replication in SW480 colon adenocarcinoma cells. Potency, µM (series often up to 46.1 µM), inactives show at the highest dose re-replication activation, actives largely listed as activators. AID 624297, 2012. hit rate 1.8% among 340,000. SW480 DNA re-replication, Hoechst DNA content imaging, 48 h; further: % of control where 0% means no effect; nearly all actives have a fitted effect of over 55% in size
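DNA re-replication was detected as more nuclei of elevated Hoechst intensity after 48 hr exposure to compound (23 nL pinned per well of 250 cells).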
KB-V1 MDR tox: qHTS assay for MDR1-selective chemotherapeutics: Primary screen using the drug-selected MDR subline cells KB-V1; hit rate 3.4% among 400,000; KB-V1 MDR cells viability, CellTiter-Glo, 72 h; AID 1347076, 2019; Potency, µM (doses to about 46.1 µM), hits mostly cytotoxic; further: on the % scale 0 is the no-effect control and ±100 the full control effect; nearly all actives have a fitted effect of over 60% in size
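Potencies derive from concentration-effect curves fitted to normalized luminescence (CellTiter-Glo) of KB-V1 cells treated for 72 h at 37 degrees C in phenol-red-free DMEM containing 10% FBS.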
PINK1 modulator: A Quantitative High throughput Screen to Identify Chemical Modulators of PINK1 Expression; hit rate 0.2% among 410,000; Potency, µM (titrated, usually from 76.6 µM), inactives show at the top dose activation (PINK1 increase), actives largely listed as activators; PINK1 immunofluorescence, high-content cytometry, 24 h; active means well fitted activation curve with a large enough effect; inconclusive means small, poorly fitted or top-dose-only effect; cell line not stated here; further: % of control where 0% means no effect; nearly all actives have a fitted effect of over 65% in size
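PINK1 protein, normally rapidly degraded, was detected by immunofluorescence after 24 hour compound treatment of a stable cell line. Titration data (5 concentrations) came from laser-scanning cytometry, with CCCP-treated wells as controls.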
* hit, by the source's call; [ ] = remark or other dose. Unless noted, the call rests on the fitted dose curve; in most records, active means well fitted curve in the direction sought with a large enough effect; inconclusive means small, poorly fitted or top-dose-only effect, or another doubt; inactive means no such curve, though single readings can be large; an effect the other way counts as inactive or inconclusive. Potency means the concentration at half of the fitted maximal effect.

Screening Cc1ccc2nc(C)cc(Nc3ccc([N+](=O)[O-])cc3)c2c1 returned MCF10A rereplic 2.91µM*, KB-3-1 cytotox inconclusive, PTAP TSG101 blk 2.0%, SW480 rerep 9.2µM*, KB-V1 MDR tox inactive and PINK1 modulator 12.3%.
For CC(=O)c1cccc(Nc2c3c(nc4ccccc24)CCC3)c1 the results were MCF10A rereplic inconclusive, KB-3-1 cytotox 1.84µM*, PTAP TSG101 blk -5.6%, SW480 rerep 5.8µM*, KB-V1 MDR tox inactive and PINK1 modulator 6.2%.
`CCOC(=O)c1cc2c(=O)n3ccccc3nc2n(C)c1=NC(=O)c1c(-c2ccccc2Cl)noc1C` gave KB-3-1 cytotox inactive, KB-V1 MDR tox inactive and PINK1 modulator 2.2%.
For CC(C)Sc1nsc2nc(=O)c(/C=C3\C=Nc4ccccc43)c(N)n12 the results were MCF10A rereplic 18.4µM*, KB-3-1 cytotox inactive, PTAP TSG101 blk -5.9%, SW480 rerep inconclusive, KB-V1 MDR tox inactive and PINK1 modulator 4.0%.
`COc1ccc(CCCc2nnc(SCC(=O)Nc3ccc(C)cc3)o2)cc1` gave KB-3-1 cytotox inactive, KB-V1 MDR tox inactive and PINK1 modulator 2.1%.
CC1=C(c2ccccc2)C(O)(c2ccccc2)C(C)C1=O (centres undefined) was read as MCF10A rereplic 20.6µM*, KB-3-1 cytotox inconclusive, PTAP TSG101 blk -2.8%, SW480 rerep inconclusive, KB-V1 MDR tox inconclusive and PINK1 modulator 5.6%.
CCCc1ccc(OCC(O)CN2CCCC2)cc1 (centres undefined) was read as MCF10A rereplic 14.6µM*, KB-3-1 cytotox inactive, PTAP TSG101 blk 0.2%, SW480 rerep -1.8%, KB-V1 MDR tox inactive and PINK1 modulator -0.1%.
`Cc1ccc(SC2=C(N(C)C)C(=O)c3ccccc3C2=O)cc1` gave MCF10A rereplic 11.6µM*, KB-3-1 cytotox inconclusive, PTAP TSG101 blk -4.5%, SW480 rerep inconclusive, KB-V1 MDR tox inactive and PINK1 modulator 10.1%.
Screening O=C(CCN1CCN(Cc2ccccc2)CC1)Nc1cccc(Cl)c1 returned MCF10A rereplic 6.1%, KB-3-1 cytotox inactive, PTAP TSG101 blk -5.8%, SW480 rerep 4.0%, KB-V1 MDR tox 23.1µM* and PINK1 modulator -3.7%.
Screening CCn1c(=O)n(CC)c2cc(N3CCCCC3)c(NC(=O)Nc3ccccc3Cl)cc21 returned KB-3-1 cytotox inactive, KB-V1 MDR tox inactive and PINK1 modulator -0.2%.
Screening COc1ccc(C(=O)N2CCC(C(=O)Nc3ccc(OC)cc3OC)CC2)cc1 returned KB-3-1 cytotox inactive, KB-V1 MDR tox inactive and PINK1 modulator 0.3%.
`COc1nn(-c2ccccc2)c(=O)c(Cl)c1Cl` gave MCF10A rereplic 3.66µM*, KB-3-1 cytotox inconclusive, PTAP TSG101 blk 0.0%, SW480 rerep 2.91µM*, KB-V1 MDR tox inactive and PINK1 modulator -1.5%.
`Cc1ccc(CN2CCCN(CC(=O)Nc3ccc(C)cc3C)S2(=O)=O)cc1` gave KB-3-1 cytotox inactive, KB-V1 MDR tox inactive and PINK1 modulator -0.2%.
For Cc1oc2ccc(OCC(N)=O)cc2c1C(=O)OC(C)C the results were MCF10A rereplic -0.2%, KB-3-1 cytotox 23.1µM*, PTAP TSG101 blk -1.9%, SW480 rerep 8.2%, KB-V1 MDR tox inconclusive and PINK1 modulator -0.3%.
For COc1ccc(-c2nc3sc(CCNC(=O)C(=O)Nc4ccc(C)c(C)c4)c(C)n3n2)cc1 the results were PINK1 modulator 0.9%.
Screening CCN(CC)CCNC(Cc1ccccc1)c1cccc(OC)c1 (centres undefined) returned MCF10A rereplic inconclusive, KB-3-1 cytotox inactive, PTAP TSG101 blk -4.3%, SW480 rerep inconclusive, KB-V1 MDR tox 23.1µM* and PINK1 modulator -4.6%.
Screening COc1ccccc1CCNC(=O)Cc1c(C)c2cc(Cl)c(O)cc2oc1=O returned PINK1 modulator 0.2%.
`COc1ccc2c(c1)c1c(c(=O)n(-c3cc(Cl)ccc3C)c(=O)n1Cc1ccc(F)cc1)n2C` gave KB-3-1 cytotox inactive, KB-V1 MDR tox inactive and PINK1 modulator -0.3%.
Screening Cc1ccc(/C(N)=N/OC(=O)c2ccc3c(c2)OCO3)cc1 returned MCF10A rereplic inconclusive, KB-3-1 cytotox inactive, PTAP TSG101 blk 1.8%, SW480 rerep -3.7%, KB-V1 MDR tox inactive and PINK1 modulator 12.0%.
For FC(F)(F)c1nnc(-c2ccccc2)nc1Sc1ccc(Cl)cc1 the results were MCF10A rereplic 5.8µM*, KB-3-1 cytotox inconclusive, PTAP TSG101 blk -7.3%, SW480 rerep inconclusive, KB-V1 MDR tox inconclusive and PINK1 modulator 0.7%.
For Cc1noc2nc(C(=O)O)nc(N3CCCCC3)c12 the results were KB-3-1 cytotox inactive, KB-V1 MDR tox inactive and PINK1 modulator 2.2%.
COC(=O)NC(=C(Cl)Cl)S(=O)(=O)c1ccccc1 was read as MCF10A rereplic 7.31µM*, KB-3-1 cytotox 16.4µM*, PTAP TSG101 blk -2.8%, SW480 rerep inconclusive, KB-V1 MDR tox 18.4µM* and PINK1 modulator 3.8%.
`Cc1oc(-c2cccc(Cl)c2)nc1CN(C)C1CCOC1` (centres undefined) gave MCF10A rereplic -0.4%, KB-3-1 cytotox inactive, PTAP TSG101 blk -7.3%, SW480 rerep 3.3%, KB-V1 MDR tox inactive and PINK1 modulator 6.2%.
For O=C(c1ccccc1)c1ccccc1N1C(=O)C=CC1=O the results were MCF10A rereplic 5.17µM*, KB-3-1 cytotox inactive, PTAP TSG101 blk -4.2%, SW480 rerep inconclusive, KB-V1 MDR tox inactive and PINK1 modulator -3.4%.
